Data: the supplement of paper PMC12669032
A number with no mark means an inactive call.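 The calls were made as follows: active = AUC reduced over 20% with Padj below 0.05 in at least 2 of 3 replicates; inactive = otherwise.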

tested on: Roseburia intestinalis; assay: growth AUC relative to DMSO control (median of replicates) (fraction); higher = more growth (less inhibition), active = hit call of the paper; conditions: 20 µM; 24 h
Outline: (§1)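 Gut bacterial monocultures were grown anaerobically at 37 °C in mGAM, starting at OD600 0.05, with 20 µM compound (1% DMSO) in round-bottom 96-well plates under pierced gas-permeable seals. OD600 was read hourly for 24 h. Area under the growth curve (minimum OD set to 0) was normalised to the plate median of DMSO controls, or to row and column medians on the industrial chemical plate. The value is the median of three biological replicates grown on separate days.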

| Compound | growth AUC |
| --- | --- |
| CCCCOC(=O)C(C)Oc1ccc(Oc2ccc(C(F)(F)F)cn2)cc1 (stereo not drawn) | 0.932 |
| CN(C)C(=O)Nc1cc(C(C)(C)C)on1 | 1.03 |
| O=C(NCc1ncc(C(F)(F)F)cc1Cl)c1c(Cl)cccc1Cl | 0.968 |
| CON=C(Cc1cccnc1)c1ccc(Cl)cc1Cl | 1.05 |
| COC(=O)C(C)Oc1cc(Cl)c(Cl)cc1Cl (stereo not drawn) | 1.01 |
| c1cc2ccc3ccc4ccc5cccc6c(c1)c2c3c4c56 | 1.02 |
| Cc1ccc(Cl)cc1 | 1 |
| Cc1nn(C)c(Oc2ccccc2)c1/C=N/OCc1ccc(C(=O)OC(C)(C)C)cc1 | 0.924 |
| CC(C)CNC(=O)N1CCNC1=O | 1.1 |
| CCOCCOC(=O)C(C)Oc1ccc(Oc2ncc(C(F)(F)F)cc2Cl)cc1 (stereo not drawn) | 0.953 |
| c1ccc(Nc2ccccc2)cc1 | 1.01 |
| COC(=O)c1c(Cl)ccc(Cl)c1OC | 0.982 |
| CC(C)(C)Nc1nc(N)nc(Cl)n1 | 1.01 |
| S=C([S-])NCCNC(=S)[S-].[Mn+2] | 0.96 |
| CC(C)COC(=O)COc1cc(Cl)c(Cl)cc1Cl | 1.01 |
| CO/N=C(/C(=O)O)c1ccccc1CO/N=C(\C)c1cccc(C(F)(F)F)c1 | 1.01 |
| C/C=C/C(=O)Oc1c(C(C)CCCCCC)cc([N+](=O)[O-])cc1[N+](=O)[O-] (mixture of isomers) | 0.809 |
| Nc1ccc(O)cc1 | 1.01 |
| O=C(O)Cc1c[nH]c2ccccc12 | 1.1 |
| CCCCOCCOCCOCc1cc2c(cc1CCC)OCO2 | 1 |

| Compound | growth AUC |
| --- | --- |
| CCOC(=O)Cc1[nH]nc2ccc(Cl)cc12 | 1.14 |
| CC(C)NS(=O)(=O)NC(=O)c1cc(-n2c(=O)cc(C(F)(F)F)[nH]c2=O)c(F)cc1Cl | 1 |
| CC(C)N(C)S(=O)(=O)NC(=O)c1cc(-n2c(=O)cc(C(F)(F)F)[nH]c2=O)c(F)cc1Cl | 0.987 |
| O=C(O)CNC(=O)c1cnccc1C(F)(F)F | 1.03 |
| COc1ccccc1C(=O)NS(=O)(=O)c1ccc(C(=O)NC2CC2)cc1 | 0.978 |
| COC(=O)CSc1cc(N=c2sc(=O)n3n2CCCC3)c(F)cc1Cl | 0.971 |
| Clc1ccc(CSc2ccc(Cl)cc2)cc1 | 0.965 |
| Cl.NCCO/C=C/[C@H](N)C(=O)O | 0.975 |
| CCN(Cc1c(F)cccc1Cl)c1c([N+](=O)[O-])cc(C(F)(F)F)cc1[N+](=O)[O-] | 0.864 |
| CCOCCc1ccc(OCCNc2ncnc(CC)c2Cl)c(C)c1C | 0.923 |
| ClC(COCC(Cl)C(Cl)(Cl)Cl)C(Cl)(Cl)Cl (stereo not drawn) | 1.01 |
| Oc1c(Cl)cc(Cl)c(Cl)c1Cc1c(O)c(Cl)cc(Cl)c1Cl | 0.0498 (active) |
| CC(C)N(C(=O)CS(=O)CC(=O)O)c1ccc(F)cc1 (stereo not drawn) | 1.03 |
| Oc1ccccc1O | 1.1 |
| COC(=O)c1c(Cl)c(Cl)c(C(=O)OC)c(Cl)c1Cl | 0.964 |
| CCOCOc1ccc(C(=O)Nc2cccc(Cl)c2Cl)cc1 | 1 |
| c1ccc2cc3ccccc3cc2c1 | 0.933 |
| Cc1[nH]oc(=O)c1N=Nc1ccccc1Cl | 0.938 |
| c1ccc2cc3c(ccc4ccccc43)cc2c1 | 1.01 |

tested on: Streptococcus salivarius; assay: as above; conditions: 20 µM; 24 h
Outline: as §1

| Compound | growth AUC |
| --- | --- |
| CCCCOC(=O)C(C)Oc1ccc(Oc2ccc(C(F)(F)F)cn2)cc1 (stereo not drawn) | 0.974 |
| CN(C)C(=O)Nc1cc(C(C)(C)C)on1 | 1 |
| O=C(NCc1ncc(C(F)(F)F)cc1Cl)c1c(Cl)cccc1Cl | 0.967 |
| CON=C(Cc1cccnc1)c1ccc(Cl)cc1Cl | 0.997 |
| COC(=O)C(C)Oc1cc(Cl)c(Cl)cc1Cl (stereo not drawn) | 1.02 |
| c1cc2ccc3ccc4ccc5cccc6c(c1)c2c3c4c56 | 1.02 |
| Cc1ccc(Cl)cc1 | 1.02 |
| Cc1nn(C)c(Oc2ccccc2)c1/C=N/OCc1ccc(C(=O)OC(C)(C)C)cc1 | 0.993 |
| CC(C)CNC(=O)N1CCNC1=O | 0.995 |
| CCOCCOC(=O)C(C)Oc1ccc(Oc2ncc(C(F)(F)F)cc2Cl)cc1 (stereo not drawn) | 0.959 |
| c1ccc(Nc2ccccc2)cc1 | 1.02 |
| COC(=O)c1c(Cl)ccc(Cl)c1OC | 1.04 |
| CC(C)(C)Nc1nc(N)nc(Cl)n1 | 0.975 |
| S=C([S-])NCCNC(=S)[S-].[Mn+2] | 1.07 |
| CC(C)COC(=O)COc1cc(Cl)c(Cl)cc1Cl | 0.958 |
| CO/N=C(/C(=O)O)c1ccccc1CO/N=C(\C)c1cccc(C(F)(F)F)c1 | 0.915 |
| C/C=C/C(=O)Oc1c(C(C)CCCCCC)cc([N+](=O)[O-])cc1[N+](=O)[O-] (mixture of isomers) | 0.301 (active) |
| Nc1ccc(O)cc1 | 0.947 |
| O=C(O)Cc1c[nH]c2ccccc12 | 1.01 |
| CCCCOCCOCCOCc1cc2c(cc1CCC)OCO2 | 1.03 |

| Compound | growth AUC |
| --- | --- |
| CCOC(=O)Cc1[nH]nc2ccc(Cl)cc12 | 1 |
| CC(C)NS(=O)(=O)NC(=O)c1cc(-n2c(=O)cc(C(F)(F)F)[nH]c2=O)c(F)cc1Cl | 1 |
| CC(C)N(C)S(=O)(=O)NC(=O)c1cc(-n2c(=O)cc(C(F)(F)F)[nH]c2=O)c(F)cc1Cl | 1.01 |
| O=C(O)CNC(=O)c1cnccc1C(F)(F)F | 1 |
| COc1ccccc1C(=O)NS(=O)(=O)c1ccc(C(=O)NC2CC2)cc1 | 1.01 |
| COC(=O)CSc1cc(N=c2sc(=O)n3n2CCCC3)c(F)cc1Cl | 0.946 |
| Clc1ccc(CSc2ccc(Cl)cc2)cc1 | 1.01 |
| Cl.NCCO/C=C/[C@H](N)C(=O)O | 1.05 |
| CCN(Cc1c(F)cccc1Cl)c1c([N+](=O)[O-])cc(C(F)(F)F)cc1[N+](=O)[O-] | 0.926 |
| CCOCCc1ccc(OCCNc2ncnc(CC)c2Cl)c(C)c1C | 1 |
| ClC(COCC(Cl)C(Cl)(Cl)Cl)C(Cl)(Cl)Cl (stereo not drawn) | 1.02 |
| Oc1c(Cl)cc(Cl)c(Cl)c1Cc1c(O)c(Cl)cc(Cl)c1Cl | 0.0329 (active) |
| CC(C)N(C(=O)CS(=O)CC(=O)O)c1ccc(F)cc1 (stereo not drawn) | 0.948 |
| Oc1ccccc1O | 0.987 |
| COC(=O)c1c(Cl)c(Cl)c(C(=O)OC)c(Cl)c1Cl | 0.962 |
| CCOCOc1ccc(C(=O)Nc2cccc(Cl)c2Cl)cc1 | 0.989 |
| c1ccc2cc3ccccc3cc2c1 | 0.919 |
| Cc1[nH]oc(=O)c1N=Nc1ccccc1Cl | 0.982 |
| c1ccc2cc3c(ccc4ccccc43)cc2c1 | 0.962 |
